From PubChem BioAssay AID449762 (Southern Research Specialized Biocontainment Screening …, 2010)
Among all 330,000 compounds or so, about 1,900 (0.58%) were called active. About 4% were inconclusive and are not listed. These entries were drawn from the full list. Results with a measured potency or affinity are listed apart. Values without a mark were called inactive. Cut-off read from the data, not from the text of the source: inconclusive = inhibition above about 70% without an active follow-up result; inactive = below that.

assay: M. tuberculosis growth inhibition, HTS (AID 449762);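 note: bacterial growth assessed after seven days of incubation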; conditions: M. tuberculosis H37Rv growth inhibition, 7H9 media; at 25 µM; stronger effect = higher value

| Compound | inhibition |
| --- | --- |
| O=C(c1cc2c(=O)n3ccccc3nc2s1)N1CCN(c2cccc(Cl)c2)CC1 | 5.56% |
| CC(=O)c1nn(-c2ccccc2)cc1C(=O)c1ccc(C)cc1 | 2.07% |
| COc1ccc2oc(-c3ccc(C)c(NC(=O)CSc4ccc(Cl)cc4)c3)nc2c1 | -3.67% |
| Cc1ccc(/C=C2\SC(=S)N(CCC(=O)NNC(=O)c3ccc(O)cc3)C2=O)cc1 | 3.42% |
| Cc1cccc(C2=N/C(=C\c3cccnc3)C(=O)O2)c1 | -3.98% |
| Cc1ccccc1C1=N/C(=C/c2cccs2)C(=O)O1 | 61% |
| CCOC(=O)N=Nc1c(O)n(CC(=O)OC)c2ccccc12 | -0.16% |
| CCCSc1nc2c(cnn2-c2ccc(Cl)cc2)c(=O)[nH]1 | 6.95% |
| O=C(NNC(=O)c1cc(S(=O)(=O)N2CCOCC2)c(Cl)cc1Cl)c1ccccc1F | 0.47% |
| Cc1nn(Cc2ccccc2)c(C)c1C(=O)OCC(=O)Nc1cc(S(C)(=O)=O)ccc1Cl | 6.17% |
| O=C(Nc1ccc(F)cc1)N1CCN(c2ccc3nnc(-c4ccc(F)cc4)n3n2)CC1 | -4.53% |
| O=C(Nc1ccccc1Cl)N1CCN(c2ccc3nnc(-c4ccc(F)cc4)n3n2)CC1 | 22.4% |
| CC1=C(C(=O)NC(C)c2ccccc2)C2(CCC(C)CC2)OC1=O (stereo not given) | -6.81% |
| Cc1cc(/C=C(\C#N)C(=O)NCc2ccccc2)cc(C)c1O | -9.9% |
| CCOc1cc(CNCc2ccc3c(c2)OCO3)ccc1OC | -2.37% |
| COc1ccc(CCNC(=O)CSc2ncc(C(=O)Nc3ccccc3)c(=O)n2C)cc1 | -4.13% |
| Cc1cccc(NC(=S)N(CCCN2CCCC2)Cc2cccn2Cc2ccc(Cl)cc2)c1 | 42.3% |
| COc1cccc(NC(=S)N(CCCN2CCCC2)Cc2cccn2Cc2ccc(Cl)cc2)c1 | 6.09% |
| CN(C)N1C(=O)/C(=C/c2ccco2)SC1=Nc1ccccc1 | -2.31% |
| ClC1(CNc2ccccc2)CCN(Cc2ccccc2)CC1 | -3.08% |
| OC1(c2ccccc2)CCN(Cc2ccccc2)CC1 | -0.23% |
| CCOC(=O)N1CCC2(CC1)C(C#N)=C(N)OC1=C2C(=O)CC(C)C1 (stereo not given) | -8.64% |
| COc1ccc(NC(=O)CSc2nc3ccccc3c(=O)[nH]2)cc1S(N)(=O)=O | -3.14% |

| Compound | inhibition |
| --- | --- |
| C(=N\Nc1nc(-c2ccccc2)cs1)/c1cccs1 | 28.8% |
| CC(=O)Nc1ccc(-c2csc(N/N=C\c3ccncc3)n2)cc1 | 6.44% |
| CC(CNC(=O)CN1C(=O)NC2(CCCCC2)C1=O)c1ccccc1 (stereo not given) | -3.97% |
| COC(=O)c1nnn(CC(=O)NC(=O)Nc2ccccc2)c1C(=O)OC | -6.63% |
| O=C1c2ccccc2C(=O)c2c1oc(C(F)(F)F)c2C(=O)c1ccccc1 | 9.23% |
| COc1ccc(C(=O)Nc2ccc3c(c2)C(=O)c2ccccc2C3=O)cc1OC | 4.14% |
| CC(C)(C)c1ccc(C(=O)NCC(=O)OCC(=O)N2CCN(S(=O)(=O)c3ccc(Cl)cc3)CC2)cc1 | 8.58% |
| CC(=O)Nc1ccc(S(=O)(=O)NCc2ccc(C(=O)NCCCN3CCC(C)CC3)cc2)cc1 | 2.04% |
| Cc1ccc(S(=O)(=O)NCc2ccc(C(=O)NCCCN3CCN(C)CC3)cc2)cc1 | -4.79% |
| N/C(=N\OC(=O)c1cnn(-c2ccccc2)c1C(F)(F)F)c1cc(C(F)(F)F)cc(C(F)(F)F)c1 | 9.61% |
| COc1cc(C2/C(=C(\O)c3ccc4c(c3)OCCO4)C(=O)C(=O)N2Cc2ccco2)ccc1O (stereo not given) | -4.18% |
| CSCc1ccc(C(=O)OCc2nc3ccccc3s2)o1 | 65.8% |
| O=C(OCc1nc2ccccc2s1)c1ccco1 | 53.7% |
| CC(=O)C1=C(O)C(=O)N(c2ccc(Br)cc2)C1c1cccc([N+](=O)[O-])c1 (stereo not given) | -1.11% |
| O=C(CS(=O)CC(=O)Nc1cnc2ccccc2c1)Nc1ccc(Cl)cc1 (stereo not given) | 47% |
| CCOc1ccc(NC(=S)NC23CC4CC(CC(C4)C2)C3)cc1 | -20.5% |
| CSc1nsc(SC)c1C(=O)OCC(F)(F)F | -1.41% |
| CCN(CC)C(=O)CN1CCC(c2nc3cc(C)c(C)cc3[nH]2)CC1 | -1.85% |
| CCN1CCN(CC2COc3ccccc3O2)CC1 (stereo not given) | -2.32% |
| CCC(C)N1C(=O)CCC1C(=O)NCCc1ccc(Cl)cc1 (stereo not given) | 5.11% |
| CCCCOc1ccc(CC2CCC(=O)NC2=O)cc1 (stereo not given) | 12.4% |
| CCOc1ccc(C(C)(C)C)cc1S(=O)(=O)n1nc(C)cc1C | -3.62% |
| O=C(/C=C/c1ccccc1)Oc1ccc(C(=S)N2CCOCC2)cc1 | 13.4% |

| Compound | inhibition |
| --- | --- |
| COc1cc(C(=S)N2CCOCC2)ccc1OC(=O)/C=C/c1ccco1 | 5.25% |
| CN(C)S(=O)(=O)c1ccc(Nc2ccc(-c3ccc4c(c3)OCCO4)nn2)cc1 | 2.53% |
| CN(C(=O)c1cccc(NC(=O)c2ccccc2)c1)C1CCCCC1 | -5.84% |
| CCOc1ccc(-c2nn3c(-c4ccc(F)cc4)nnc3s2)cc1 | 0.65% |
| COc1ccc(-c2nn3c(-c4ccccc4)nnc3s2)cc1 | 36.9% |
| COc1ccccc1OCC(=O)N/N=C1/C=C(C)CC1 | 8.93% |
| O=C(c1ccc(CNc2c(N3CCCC3)c(=O)c2=O)cc1)N1CCN(C2CCCCC2)CC1 | 38.8% |
| COc1ccc(CNC(=O)C2CCC(CNc3c(N4CCOCC4)c(=O)c3=O)CC2)cc1 (stereo not given) | -8.95% |
| COc1cc(NC(=O)c2ccc(CNc3c(N4CCOCC4)c(=O)c3=O)cc2)cc(OC)c1 | -10.6% |
| Cc1ccc(CNC(=O)c2ccc(CNc3c(N4CCCC4)c(=O)c3=O)cc2)cc1 | -5.18% |
| CC(C)C[C@H]1CNC(=O)C(=O)N1C[C@H](C)NC(=O)Cc1ccccc1 | -3.35% |
| N#Cc1cccc(C(=O)N(CCc2ccccc2)Cc2cccs2)c1 | 2.88% |
| Cc1cc(NC(=O)CN(C)CC(=O)Nc2ccc(F)c(F)c2F)no1 | -14.5% |
| N#Cc1c(-c2ccc(Br)cc2)nc2n(c1=O)CCCS2 | -5.36% |
| O=c1nc2n(c3ccc(Br)cc13)CCS2 | 14% |
| CC(C)n1nnnc1-c1ccc(Cl)cc1 | -5.7% |
| Cc1ccc(C23OCCN2CCn2nc4ccccc4c23)cc1 (stereo not given) | -9.54% |
| N#Cc1ccc(C23OCCN2CCn2c3c3ccccc3[n+]2[O-])cc1 (stereo not given) | 21.6% |
| O=C(Nc1sc2c(c1C(=O)NC1CC1)CCCCCC2)c1ccco1 | -5.06% |
| c1cncc(C2CC(c3cccs3)n3ncnc3N2)c1 (stereo not given) | -8.25% |
| Cc1ccc2nc(/C(C#N)=C/c3ccc(O)c(O)c3)[nH]c2c1 | 0.8% |
| Cc1ccc2nc(/C(C#N)=C/c3ccccc3C(=O)O)[nH]c2c1 | -0.89% |
| CCc1ccccc1NC(=O)CNC(=O)c1n[nH]c(=O)c2ccccc12 | -6.75% |

| Compound | inhibition |
| --- | --- |
| C=C[C@@H]1c2cc(C)ccc2N(S(=O)(=O)c2ccc(C)cc2)[C@H](c2ccccc2)C1(C#N)C#N | -12.5% |
| COc1cc(C)ccc1OCCOc1c(Cl)cc(Cl)cc1Cl | -4.9% |
| COc1cc(C)ccc1OCCOc1c(C)cccc1Cl | 62.7% |
| CC(C)Oc1ccc(C(=O)NC(Cc2c[nH]c3ccccc23)C(=O)NN)cc1 (stereo not given) | 3.03% |
| CC(C)NC(=O)c1cnc(N2CCN(c3ccccn3)CC2)c2ccccc12 | -4.73% |
| Cc1cc(Br)ccc1NC(=O)CN1CCN(c2ccccn2)CC1 | -1.24% |
| COc1ccccc1C(=O)Nc1ccc(Cc2ccncc2)cc1 | -0.58% |
| COc1ccc(Br)cc1C(=O)Nc1ccc(Cc2ccncc2)cc1 | -1.26% |
| O=C(NCCc1ccc(Cl)cc1)C1CCCN(c2ncnc3c2nc2n3CCCCC2)C1 (stereo not given) | 29.1% |
| CC1CCCN(C(=O)c2ccc(-c3ccccc3Cl)o2)C1 (stereo not given) | 27.8% |
| NC(=O)C1CCN(C(=O)c2ccc(-c3ccccc3Cl)o2)CC1 | -1.57% |
| COCc1cc(C)nc(SCC[N+](C)(C)CC(=O)Nc2cccc(C)c2)c1C#N | 10.4% |
| CNc1nc2c(-c3ccc(Cl)cc3)nnn2c2ccccc12 | 8.01% |
| NNc1nc2c(-c3ccc(Cl)cc3)nnn2c2ccccc12 | -3.53% |
| CCC(C)CCN1C(Nc2ccccc2)=NC[C@@H]1CC(C)C (stereo not given in full) | -0.75% |
| CN1C(C(=O)N2CCC3(CC2)OCCO3)=CC(c2ccc(F)cc2)=NS1(=O)=O | 1.76% |
| Cc1nonc1OCCNCCNc1ccccc1[N+](=O)[O-] | 5.53% |
| Cc1nonc1OCCNc1ccc([N+](=O)[O-])c2cccnc12 | 2.82% |
| C#CCOCCOCCOCCNc1nc(N2CCN(C(=O)[C@H](CCC(=O)O)n3cc(C(N)Cc4ccc(O)cc4)nn3)CC2)nc(N2CCN(C(=O)[C@H](Cc3cc4ccccc4[nH]3)n3cc(C(N)CC(C)C)nn3)CC2)n1 (stereo not given in full) | -1.44% |
| C#CCOCCOCCOCCNc1nc(N2CCN(C(=O)C(CCC(=O)O)n3cc(C(N)CC(C)C)nn3)CC2)nc(N2CCN(C(=O)C(Cc3cc4ccccc4[nH]3)n3cc(C(N)Cc4ccc(O)cc4)nn3)CC2)n1 (stereo not given) | 2.57% |
| CCCNC(=O)OCc1cccnc1Sc1ccc(C)cc1 | 3.87% |
